Experimental data reported in PMC4336329 (PLoS ONE, 2015).
About 14,000 (4.5%) of roughly 310,000 compounds showed an effect of 50% or more. The effect is printed as a negative number. The sample as a whole holds a higher share of strong results than the screen did.

target: human ether-à-go-go-related gene (hERG) potassium channel (human, UniProt Q12809); assay: primary screen, population patch clamp on CHO cells stably expressing hERG; higher = less effect of the substance
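Note: peak tail current of the secondary pulse compared with the same well before compound.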

Sequence of human ether-à-go-go-related gene (hERG) potassium channel (Q12809 whole entry, looked up): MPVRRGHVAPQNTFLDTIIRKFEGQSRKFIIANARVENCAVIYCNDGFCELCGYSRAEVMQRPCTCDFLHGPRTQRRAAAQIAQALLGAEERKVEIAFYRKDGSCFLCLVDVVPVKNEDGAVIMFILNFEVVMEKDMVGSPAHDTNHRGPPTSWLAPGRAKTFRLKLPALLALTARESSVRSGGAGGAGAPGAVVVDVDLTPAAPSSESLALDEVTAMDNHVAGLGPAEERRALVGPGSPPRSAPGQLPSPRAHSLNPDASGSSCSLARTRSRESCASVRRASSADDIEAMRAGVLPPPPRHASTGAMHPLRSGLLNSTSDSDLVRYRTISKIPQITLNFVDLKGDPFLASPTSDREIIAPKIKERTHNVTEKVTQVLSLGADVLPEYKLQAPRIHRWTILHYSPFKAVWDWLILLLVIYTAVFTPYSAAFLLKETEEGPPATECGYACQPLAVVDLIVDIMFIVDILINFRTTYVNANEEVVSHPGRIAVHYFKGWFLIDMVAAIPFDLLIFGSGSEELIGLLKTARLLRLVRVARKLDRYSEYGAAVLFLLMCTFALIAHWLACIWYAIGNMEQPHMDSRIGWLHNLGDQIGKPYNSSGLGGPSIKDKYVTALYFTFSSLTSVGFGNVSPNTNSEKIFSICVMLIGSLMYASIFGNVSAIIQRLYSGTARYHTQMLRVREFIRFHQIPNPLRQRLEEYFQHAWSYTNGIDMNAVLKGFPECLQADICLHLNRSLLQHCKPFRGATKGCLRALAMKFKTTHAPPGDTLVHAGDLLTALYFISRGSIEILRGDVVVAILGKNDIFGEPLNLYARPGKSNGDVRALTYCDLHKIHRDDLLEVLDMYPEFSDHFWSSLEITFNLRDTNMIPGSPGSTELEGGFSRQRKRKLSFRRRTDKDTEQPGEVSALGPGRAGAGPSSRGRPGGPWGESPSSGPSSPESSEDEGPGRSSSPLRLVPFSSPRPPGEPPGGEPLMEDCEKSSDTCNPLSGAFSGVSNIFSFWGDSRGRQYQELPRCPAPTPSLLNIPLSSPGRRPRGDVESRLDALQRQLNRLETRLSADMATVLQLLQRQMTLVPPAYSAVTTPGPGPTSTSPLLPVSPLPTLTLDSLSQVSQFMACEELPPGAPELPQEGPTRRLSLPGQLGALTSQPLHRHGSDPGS

Row | Compound | hERG current change (%, negative = inhibition) at 10uM
1 | CC(C)(C)SCCNC(=O)CSCc1ccc([N+](=O)[O-])cc1 | -63.1%
2 | O=c1[nH]c(=S)n(-c2ccccc2)c(O)c1/C=N/N1CCOCC1 | -2.11%
3 | COc1cc(/C=C/C(=O)O)cc(S(=O)(=O)Nc2ccc3nc(C)sc3c2)c1OC | 26.5%
4 | CCn1cc(-c2cc(C(F)(F)F)n3nc(C(=O)O)cc3n2)c(C)n1 | -8.81%
5 | Cc1cccn2c(=O)c3cc(C#N)c(=NC(=O)c4ccco4)n(Cc4ccco4)c3nc12 | -55.4%
6 | CCNc1ccc(C(=O)OCC)cc1NC(=O)c1cc(S(=O)(=O)N2CCOCC2)ccc1C | -10.9%
7 | CCC(C(=O)OCCOCCN(CC)CC)c1ccccc1 (centres unmarked) | 1.01%
8 | CCOc1ccc(NC(=O)CSc2nnc(CNC(=O)c3ccco3)o2)cc1 | -10.2%
9 | Cc1ccc(S(=O)(=O)N2CCOCC2)cc1C(=O)N(Cc1nnc(-c2ccccc2Cl)o1)C1CC1 | -33.9%
10 | Cc1cc(NC(=O)CSCC(=O)N(C)Cc2ccc(Cl)c(Cl)c2)no1 | -9.94%
11 | Cc1ccc2c(c1)nnn2C1CCN(CC(=O)Nc2ccc(F)cc2)CC1 | -65.4%
12 | CCOC(=O)Cc1csc(NC(=O)Cc2ccccc2)n1 | 1.37%
13 | NNC(=O)c1oc2nc(-c3ccco3)cc(-c3ccco3)c2c1N | -12.8%
14 | Cc1ccc(NC(=O)CCc2nnc3ccc(NCc4ccco4)nn23)cc1F | -70.9%
15 | O=C1CN(C(=O)c2cccc([N+](=O)[O-])c2)CC(=O)N1 | 13.4%
16 | CCCCCCCC1=CC2=CC(=O)C(C)(OC(C)=O)C(=O)C2=CN1CCc1ccccc1 (centres unmarked) | -62.3%
17 | COc1ccc(OC)c(C2CC(=O)c3c([nH]c(C(=O)OCC4CCCO4)c3C)C2)c1 (centres unmarked) | 3.54%
18 | Cc1cccc2cc(CN(CCN3CCOCC3)C(=O)Nc3ccccc3F)c(=O)[nH]c12 | -20.6%
19 | CSCCCN1CCC(n2nccc2NC(=O)CCCc2ccccc2)CC1 | -62.5%
20 | CCOC(=O)c1sc2c(c1C)c(=O)n(CCO)c(=O)n2Cc1ccccc1 | 4.88%
21 | O=C(NCc1ccccc1CN1CCCC1)c1cc2ccccc2o1 | -69.4%
22 | CC(C)(C)c1ccc(C(=O)Nc2cccc3ncccc23)cc1 | -2.82%
23 | CN(C)NC1=CC(=[N+]2CCCC2)CC(C)(C)C1.[I-] | 14.6%

Row | Compound | hERG current change (%, negative = inhibition) at 10uM
24 | Cc1nonc1C(=O)N/N=C/c1ccc(O)c(O)c1 | -29.7%
25 | CN(C)c1nc(N)c([N+](=O)[O-])c(NCc2ccccc2)n1 | 4.16%
26 | COc1ccc([N+](=O)[O-])cc1NC(=O)C1(c2ccc(OC)c(OC)c2)CCOCC1 | -14.4%
27 | COc1cccc(C(=O)Nc2cc(NC(=O)c3ccco3)ccc2OC)c1 | -5.19%
28 | COc1ccccc1CCNC(=O)/C(=C/c1cccnc1)NC(=O)c1ccccc1 | -33.9%
29 | O=C(CN1CCN(S(=O)(=O)c2ccc(F)cc2)CC1)NCC1(N2CCOCC2)CCCCC1 | -18.6%
30 | COc1ccc(NC(=O)c2ccc(-n3cncn3)c([N+](=O)[O-])c2)cc1OC | -2.52%
31 | COCCCN=Cc1c(-c2ccccc2)[nH]n(-c2nc3ccccc3s2)c1=O | -75.1%
32 | O=C(NCCCN1CCOCC1)C(=O)NCC1OCCN1S(=O)(=O)c1ccc(F)cc1 (centres unmarked) | -10.2%
33 | COc1ccc(-n2cccc2/C=C/[N+](=O)[O-])cc1 | -50.4%
34 | C[C@H](NC(=O)OC(C)(C)C)C(=O)N/N=C/c1ccc2nccnc2c1 | 21.7%
35 | Cc1ccc(OCC(=O)N(Cc2cccs2)C2CCS(=O)(=O)C2)cc1 (centres unmarked) | -8.3%
36 | CN(Cc1nc(Cc2ccccc2F)no1)CC1(N2CCOCC2)CCCCC1 | -62.8%
37 | COc1cc(OC)c(NC(=O)CCc2nc(-c3ccc(C)cc3)no2)cc1Cl | 6.21%
38 | COc1ccc(-c2cc3ccccc3n2CC(O)Cn2nc(C)cc2C)cc1 (centres unmarked) | 4.62%
39 | O=C(CCCN1C(=O)/C(=C/c2ccccc2)SC1=S)NCCCn1ccnc1 | -59.9%
40 | O=C(c1ccoc1)N1CCCC(N2CCN(c3cccc(Cl)c3)CC2)C1 (centres unmarked) | -41.3%
41 | CN(C)C(=O)c1ccc(NC(=O)c2ccccc2Sc2ccccc2C#N)cc1 | 1.57%
42 | O=C(O)/C=C\C(=O)Nc1ccc(N2CCN(c3cccc(Cl)c3)CC2)cc1 | 10.2%
43 | COc1ccc(CCNC(=O)C2CC2)cc1OC | -18.3%
44 | CCCCCCCCCC[n+]1cccc(C(=O)N(CC)CC)c1.[Br-] | -0.215%
45 | COc1ccc(Cl)cc1N/C(N)=N/c1nc(C)cc(=O)[nH]1 | 20%
46 | O=C(NC(Cc1c[nH]c2ccccc12)C(=O)OCC(=O)c1cccc2ccccc12)c1cccs1 (centres unmarked) | 0.359%

Row | Compound | hERG current change (%, negative = inhibition) at 10uM
47 | S=C(Nc1ccc(Br)cc1)Nc1ccc2c(c1)OCCO2 | 20.5%
48 | Cc1cc(C)cc(NC(=O)N2CCN(Cc3ccc4c(c3)OCO4)CC2)c1 | -59%
49 | Cc1cc(C(=O)Nc2ccc3c(c2)OCCO3)c(C)o1 | 4.25%
50 | COc1ccc(N2CCN(C(=O)CCNS(=O)(=O)c3cccs3)CC2)cc1 | -26%
51 | CN(C)CCCNCCNC(=O)/C=N\O.Cl | -65.4%
52 | CSc1ccc(CN(C)CC(=O)NC(=O)NC(C)(C)C)cc1 | -3.83%
53 | C=CCN1C(=O)C2C(C(=O)NCc3ccccc3)C3(C)C=CC2(O3)C1C(=O)NC(C)(C)C (centres unmarked) | 19.5%
54 | O=C1CC2C(=O)NCCN2C(=NC(=O)c2ccc(Cl)cc2)N1 (centres unmarked) | -15.7%
55 | COc1ccc(-c2nc3c(Br)c(N)c(Br)cc3o2)cc1 | 7.14%
56 | CN(CC(=O)Nc1ccc(Cl)c(C(F)(F)F)c1)C(=O)Cc1n[nH]c(=O)c2ccccc12 | -16.2%
57 | O=C(C1=C[C@@H](c2coc3ccccc3c2=O)C[C@@H](OCCCCO)O1)N1CCOCC1 | 7.47%
58 | CN(C(=O)Cc1c(C(=O)O)n(C)c2ccccc12)c1ccc(F)cc1 | 19.8%
59 | CC(C)Sc1nc(N)c2c3c(sc2n1)CN(C)CC3 | -34%
60 | O=C(NCc1ccco1)c1cc(-c2cccs2)nc2ccccc12 | -1.68%
61 | Br.CCCCCCN1Cc2ccccc2C1 | -39.3%
62 | CC1(C)Cc2c(c(N3CCOCC3)nc3sc(C(N)=O)c(N)c23)CO1 | -5.66%
63 | CSCC[C@H](NC(=O)N1CCn2c1nc1ccccc12)C(=O)NCc1ccc(C)cc1 | -13.3%
64 | COCC(=O)NC1CC2CCCC(C1)N2Cc1ccccc1 (centres unmarked) | -4.63%
65 | COc1ccc(C(=O)OCC(=O)NCC2CCCO2)cc1 (centres unmarked) | 17.7%
66 | O=c1[nH]c(=O)n(Cc2ccco2)c(O)c1/C=N/N1CCCCC1 | 3.21%
67 | CCOC(=O)CNC(=O)C1CCN(S(=O)(=O)c2ccc(-c3nn[nH]n3)cc2)CC1 | 8.58%
68 | CN(C)S(=O)(=O)c1cc(NC2CC(=O)N(c3ccc(F)cc3)C2=O)ccc1Cl (centres unmarked) | -51.1%
69 | CN(C)c1ccc(NC(=O)N2CCOCC2)cc1 | -3.34%

Row | Compound | hERG current change (%, negative = inhibition) at 10uM
70 | CCOC(=O)c1[nH]c2ccccc2c1N=C(C)N(CC)CC | -54.7%
71 | C=CCNc1cnn(-c2ccc(C)cc2)c(=O)c1Cl | -12.7%
72 | COc1ccccc1OCC(O)CN1CCN(CC(=O)Nc2c(C)cccc2C)CC1 (centres unmarked) | -18.6%
73 | O=C(CN1CCOCC1)Nc1c(Cl)cc(Cl)cc1Cl | -2.17%
74 | CCOC(=O)c1[nH]c2ccccc2c1N=CN(C)C | -28.9%
75 | CC(C)CC(=O)NC(=S)Nc1ccccc1C(=O)Nc1ccccc1 | 8.01%
76 | Cc1ccc(C(=O)OCC(=O)Nc2cccc(S(=O)(=O)N3CCOCC3)c2)o1 | -53.1%
77 | CCN(CC)CCn1c2c(c(SCC(=O)Nc3nc(C)cs3)nc1=O)CCCC2 | -70.1%
78 | CCN(CCC(=O)Nc1ccc(Br)c(C)c1)Cc1ccccc1.Cl | -36.8%
79 | COc1ccc(NC(=O)CCc2nc3ccccc3s2)c(OC)c1 | -0.68%
80 | COc1ccccc1NS(=O)(=O)c1cc(NC(=O)C2CC2)ccc1N1CCOCC1 | 45.4%
81 | COc1ccccc1/C=N/NC(=O)C1=NNC(c2ccccc2)(c2ccccc2)C1 | 2.43%
82 | COCCN(C(=O)C1CC(=O)N(Cc2ccccc2)C1)c1nc(-c2ccc([N+](=O)[O-])cc2)cs1 (centres unmarked) | -29.7%
83 | Cn1c(N)c(C(=O)COC(=O)c2ccc(Cl)c(S(=O)(=O)N3CCCC3)c2)c(=O)n(C)c1=O | -43.9%
84 | CC(=O)c1cccc(NC(=O)c2cc(C)nn2-c2ccccc2)c1 | -21%
85 | OCc1nc2ccccc2n1CC(O)COc1ccccc1 (centres unmarked) | 6.25%
86 | Cc1ccc(S(=O)(=O)c2cc3c(=O)n4cccc(C)c4nc3n(CC3CCCO3)c2=N)cc1C (centres unmarked) | 2.35%
87 | O=c1[nH]c2ccccc2cc1CN(CC1CCCO1)S(=O)(=O)c1ccc(Cl)cc1 (centres unmarked) | -75.1%
88 | COc1ccccc1C(CC(N)=O)c1ccco1 (centres unmarked) | 10.1%
89 | CCn1cc(C(=O)N2CCN(C(=O)c3ccco3)CC2)c2cc(OC)c(OC)cc2c1=O | 7.72%
